Reference: article PMC7819943, “Rice protein-binding microarrays: a tool to detect cis-acting elements near promoter regions in rice”
Whole data set: some 35,000 sequences, median “fluorescence intensity (a.u.)” near 10,000, cut for the highest 2% near 52,000. What follows is part of a selection rich in the highest values, with near analogues and random picks from the rest.

Molecular target: T1, OsWOX13 (Oryza sativa, UniProt Q5QMM3 1-267)
T1 sequence: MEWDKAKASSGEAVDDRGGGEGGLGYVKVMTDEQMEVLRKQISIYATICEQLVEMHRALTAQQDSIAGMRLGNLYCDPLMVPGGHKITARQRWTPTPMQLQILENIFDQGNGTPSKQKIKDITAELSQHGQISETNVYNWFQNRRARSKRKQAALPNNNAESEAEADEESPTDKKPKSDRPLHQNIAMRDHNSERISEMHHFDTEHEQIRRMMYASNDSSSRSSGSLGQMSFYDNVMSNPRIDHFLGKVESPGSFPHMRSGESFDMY
Assay: protein-binding microarray (RPBM); PBS, 2% BSA, 51.3 ng/ul salmon testes DNA, 50 uM zinc acetate, 200 nM TF, 25 C, 1 h; high values mean tight binding
Settings: protein: recombinant; tags: N-terminal polyhistidine and DsRed monomer fusion (pET32a); label: CyDye5-dUTP incorporated in the synthesized complementary strand; 3' TTTTT single-stranded linker to array surface; dsDNA, one strand shown
Method in brief: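 Binding signal is reported as fluorescence intensity per feature (arbitrary units) from an Axon 4000B scanner. Incubation used 200 nM of each Ni–NTA-purified, N-terminally polyhistidine- and DsRed-fused transcription factor from E. coli BL21-CodonPlus on a double-stranded custom Agilent array for 1 h at 25 °C, with 50 µM zinc acetate in the buffer, followed by washing.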

Sequence	binding signal
GTAATTAATTACTTGATTAACAATTAAATAATAATAGTTACGGAGTCACCTAGTGCAG	33200 fluorescence intensity (a.u.)
TTCAAATTTAATGCAAAGATTAAGTTGATGAGAAACGACGCGGAGTCACCTAGTGCAG	6640 fluorescence intensity (a.u.)
TAACTAATTATTAATTGTTTTCCTATCATTTGATTCATTGCGGAGTCACCTAGTGCAG	53200 fluorescence intensity (a.u.)
TAAATTTAAACGGTAAATTAAGGAGAGGGAGGTCATTCTTCGGAGTCACCTAGTGCAG	6560 fluorescence intensity (a.u.)
GGCTTCCTTAATTGTACATGTCTCTCTTCATTCTGCTGCACGGAGTCACCTAGTGCAG	5930 fluorescence intensity (a.u.)
TTTAATTTACAGTTAAATTAACTTAATCTGTAAAAGGGATCGGAGTCACCTAGTGCAG	57500 fluorescence intensity (a.u.)
GCTCCTAACCAATCAGCGCACCCATCGTCCCAAAATCCCCCGGAGTCACCTAGTGCAG	8480 fluorescence intensity (a.u.)
TATTAATTGATGCGATTTAAATTATCTTTGGTCTTGATGTCGGAGTCACCTAGTGCAG	50000 fluorescence intensity (a.u.)
AGTGATTAGATTAGTGAACTGATTAACATTTCTTGTGTTCCGGAGTCACCTAGTGCAG	64700 fluorescence intensity (a.u.)
TGGAATTCATCTAATTATATCATTTTCCTCCATACTAGCTCGGAGTCACCTAGTGCAG	3430 fluorescence intensity (a.u.)
CTGAAACTGATTGAACTTTTGTCCATTTTCAGATCGTGTACGGAGTCACCTAGTGCAG	49400 fluorescence intensity (a.u.)
CTGAGGACACTTAATGATTGATGCTCATAATATATTGTTTCGGAGTCACCTAGTGCAG	17300 fluorescence intensity (a.u.)
TATGTAATTATTATTTATTTTATTGTGATTTGATTCATCACGGAGTCACCTAGTGCAG	31400 fluorescence intensity (a.u.)
TCTAATTTCTTCCCTTGCAGATTGATCTTGTTAGTGAGCCCGGAGTCACCTAGTGCAG	20700 fluorescence intensity (a.u.)
AGTCACTTGATTTGCTTTATCATAGAGCTTGATGAGATCCCGGAGTCACCTAGTGCAG	24900 fluorescence intensity (a.u.)
CATATGACCAGTTTAACTGCCATCATGCAGACACACAGGACGGAGTCACCTAGTGCAG	3410 fluorescence intensity (a.u.)
GTTTAATATTTATAATTAATTTTCAAACATCCGATGTGATCGGAGTCACCTAGTGCAG	19000 fluorescence intensity (a.u.)
GAACTAATCACAAATTTCCACCATACAATGCCGCTGTACTCGGAGTCACCTAGTGCAG	13300 fluorescence intensity (a.u.)
TTTAATATTTATAATTAATGTCAAACATCAGATGTGATAGCGGAGTCACCTAGTGCAG	12700 fluorescence intensity (a.u.)
TTAACAATATTTTAATGATTGCTCTTGTGCTTAGAAAATTCGGAGTCACCTAGTGCAG	5300 fluorescence intensity (a.u.)
GTGACATCATAATTTAGATTTAACTTATTCGTGCATATTACGGAGTCACCTAGTGCAG	9460 fluorescence intensity (a.u.)
TACGGCTAATTATGGACTAATTAGACTCAAAAGATTCATGCGGAGTCACCTAGTGCAG	53800 fluorescence intensity (a.u.)

Sequence	binding signal
ATATTGATTAGGCTCTCGGCTCTCTATTTAACCAACTGAACGGAGTCACCTAGTGCAG	34300 fluorescence intensity (a.u.)
ATGATTGGAGTCAAATTGAACTTGTACTGATGTGGAGGAGCGGAGTCACCTAGTGCAG	53400 fluorescence intensity (a.u.)
ATTAATTGGTCGTGTATTAGCAAACGATATATATATCGGTCGGAGTCACCTAGTGCAG	50500 fluorescence intensity (a.u.)
CTGATTTGACTGAATGAATGAATTAATTAATGAGATGTATCGGAGTCACCTAGTGCAG	61600 fluorescence intensity (a.u.)
TTAATTGTAAGTTTAACTATTGCTACTTCGCTTGCAGCGTCGGAGTCACCTAGTGCAG	13600 fluorescence intensity (a.u.)
CCAATTGGAATGCATTGTCTATTTGTTGTCTAGATCTCTCCGGAGTCACCTAGTGCAG	3760 fluorescence intensity (a.u.)
AATAATTTGGTTAGTTATTGTTAAGGAGAAATTTGATTCCCGGAGTCACCTAGTGCAG	12500 fluorescence intensity (a.u.)
ATATTGAATTATTGATTTGATGAAAATAATTTAGTATTATCGGAGTCACCTAGTGCAG	20500 fluorescence intensity (a.u.)
TTCAGTTTCTAGCTGGAAGAGACCTCCTATCATATATTTCCGGAGTCACCTAGTGCAG	53600 fluorescence intensity (a.u.)
AGTAAATTGGTGTATGATTAGATTAACATGTTAAATGTATCGGAGTCACCTAGTGCAG	53500 fluorescence intensity (a.u.)
TTAATTGTTTTATCCTATTAATTGGTAGAAGCGGTATTTTCGGAGTCACCTAGTGCAG	26700 fluorescence intensity (a.u.)
TGTATGTGTGTACTCGTAATTAGTGAGAATTTAAATTCATCGGAGTCACCTAGTGCAG	3820 fluorescence intensity (a.u.)
AAGATAATGATGTAGACACGCAATCTGCGCGGGCCCACCACGGAGTCACCTAGTGCAG	6040 fluorescence intensity (a.u.)
TCTAAACTGATAATTGCAAATTGTAATTGATAGCATTGAGCGGAGTCACCTAGTGCAG	63700 fluorescence intensity (a.u.)
TCATTAATGATCTAATCACCAACTAAACTCCCTATCAATTCGGAGTCACCTAGTGCAG	18200 fluorescence intensity (a.u.)
TAGCTTAATTTGATTTCTATTTAAGACCTTGACATTAACGCGGAGTCACCTAGTGCAG	24400 fluorescence intensity (a.u.)
CCCAGTCAATCTCCCCATCTCCTCGGCCTCGGCAATAGTACGGAGTCACCTAGTGCAG	7200 fluorescence intensity (a.u.)
GAGAAATGGTAATTTAGCATGCTTATATATTGAGGTTTAGCGGAGTCACCTAGTGCAG	8510 fluorescence intensity (a.u.)
TGTTACATATAATGAAATTAATTTGGTATTGTAGATGTTGCGGAGTCACCTAGTGCAG	13600 fluorescence intensity (a.u.)
TTGGGAAACGGAGGAAGTAATTAATTAGTCTTTGTGGAAACGGAGTCACCTAGTGCAG	3790 fluorescence intensity (a.u.)
GTATATTTAATAATAAATCAACTCGCAATGAGACAAAATGCGGAGTCACCTAGTGCAG	4570 fluorescence intensity (a.u.)
ACCTTCACTTGATTGCTGGTGGTAGTAGTAGTAGTAGTACCGGAGTCACCTAGTGCAG	21700 fluorescence intensity (a.u.)
